Source: PubChem BioAssay (NCATS)
Results filed as inconclusive are left out. Active and inactive are the calls of the source. Unless noted, calls follow the shape of the dose curve; as a rule, active = well fitted curve in the direction sought with a large enough effect; inconclusive = small, poorly fitted or top-dose-only effect, or another doubt; inactive = no such curve, though single readings can be large; an effect the other way counts as inactive or inconclusive.

Tests used:
[1] = Validation screen for small molecules that induce genotoxicity in human embryonic kidney (HEK293T) cells expressing luciferase-tagged ELG1 (AID 493106); also: 0% is about no effect
How it was run: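 Reporter-gene quantitative HTS in HEK293T cells carrying luciferase-tagged ELG1, whose level climbs under genotoxic stress. Compound exposure lasts 16 hr at 37 °C before luciferase detection.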

[2] = Nrf2 qHTS screen for inhibitors: Validation (AID 493153; active = well fitted inhibition curve with a large enough effect in the main read-out, with a control signal flat, not every such curve was filed as active; also: potency is read from the fitted curve at half-maximal effect); conditions: Potency: luciferase luminescence; viability change: measured here: cytotoxicity max response
How it was run: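 Dose-response validation uses reporter A549 cells with firefly luciferase under an antioxidant response element. Compounds stay on cells 18-24 h at 37°C, and luminescence indicates Nrf2-driven transcription.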

[3] = qHTS for Inhibitors of Cell Surface uPA Generation: Validation Assay (AID 493164);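 also: RAW 264.7 macrophage cells exposed to compound for 18 h; 0% is about no effect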
How it was run: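 RAW 264.7, 4000 cells/well, o/n plating; cpd 7-pt 1:5 dilution 2.45 nM–38.3 uM final; 18 h, 37 C/5% CO2; ATP-Lite, 5 s luminescence exposure.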

[4] = target: Peptidyl-prolyl cis-trans isomerase NIMA-interacting 1 (Homo sapiens) (UniProt Q13526); assay: qHTS Validation Assay to Find Inhibitors of Pin1 (AID 504536; active = well fitted inhibition curve with a large enough effect in the polarisation, with a control signal flat, not every such curve was filed as active; the % refers to the polarisation; also: potency is read from the fitted curve at half-maximal effect)
How it was run: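 Fluorescence polarization competition: compounds (titration) displace HiFluor-488-labeled Pin1-1b peptide from Pin1 (0.3 uM final) in pH 7.5 HEPES buffer with DTT, 10 min at room temperature; %Activity normalized to no-enzyme wells, curves fitted.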

[5] = target: Phosphoglycerate kinase, glycosomal (Trypanosoma brucei brucei) (UniProt P07378); assay: qHTS Validation Assay to Find Inhibitors of Phosphoglycerate Kinase (AID 504547);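 also: control wells lack PGK and mark full inhibition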
How it was run: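 PGK activity was coupled to GAPDH (100nM final), which generates the unstable substrate 1,3-bisphosphoglycerate in-well. Reactions ran 60 minutes at room temperature in 100mM TEA pH 7.6, 5mM MgCl2, 0.01% Tween-20, then Kinase-Glo Plus luminescence was read.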

[6] = target: phosphoglycerate mutase (Leishmania major) (UniProt Q4Q090); assay: qHTS Validation Assay to Find Inhibitors of Phosphoglycerate Mutase (AID 504548); conditions: Potency: inhibition qHTS; also: series mostly up to about 58 µM; % is scaled to controls: 0 for no effect and ±100 for the full control effect
How it was run: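 Luminescent end-point read-out via Kinase-GloPlus after a 10-minute development. Reaction: 1.25nM Leishmania major PGAM with substrate and compound, 45 minutes at room temperature in TEA buffer (pH 7.6) with MgCl2 and Tween-20.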

[7] = target: Ubiquitin carboxyl-terminal hydrolase 1 (Homo sapiens) (UniProt O94782); assay: Inhibitors of USP1/UAF1: Pilot qHTS (AID 504865); also: nearly all actives have a fitted effect of over 35% in size; also: potency is read from the fitted curve at half-maximal effect
How it was run: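 Kinetic fluorescence assay: 1nM USP1/UAF1, 15 min compound preincubation, then 150nM Ub-Rho; 480/540 nm.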

[8] = qHTS for Inhibitors of ATXN expression: Validation (AID 588378); also: nearly all actives have a fitted effect of over 75% in size; also: potency is read from the fitted curve at half-maximal effect
How it was run: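 Validation of ATXN2 expression inhibitors uses a cell-based luciferase fusion reporter in HEK293 cells, with 24 h compound exposure and paired viability (fluorescence) and reporter (luminescence) end-point reads.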

[9] = qHTS for Inhibitors of ATXN expression: Validation of Cytotoxic Assay (AID 588349);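 also: cells exposed to compound for 72 hr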; also: potency is read from the fitted curve at half-maximal effect
How it was run: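 HEK293, compound dose series, 72 hr / 37 degrees C; viability via CellTiter Glo (intracellular ATP).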

[10] = target: Thyrotropin-releasing hormone receptor (Homo sapiens) (UniProt P34981); assay: qHTS for Small Molecule Agonists and Allosteric Enhancers of Human TRH Receptor: Validation Screen for Agonists (AID 493127;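 active = calcium activation more than 3 SD above the typical response in the agonist read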;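 also: intracellular calcium rise by fluo-8 fluorescence before TRH EC20 addition; 0% is about no effect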); conditions: TRH receptor agonist cell assay; at 2 µM; stronger effect = higher value
How it was run: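 Gq-coupled calcium mobilization in TRHR cells after compound addition, monitored kinetically with fluo-8 dye on an FDSS reader.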

[11] = target: Galactokinase (Homo sapiens) (UniProt P51570); assay: qHTS Validation Assay for Inhibitors of Human Galactokinase (GALK) (AID 493189); also: potency is read from the fitted curve at half-maximal effect
How it was run: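 Compounds were pin-transferred into ATP buffer, then GALK-galactose mix was added (final 5 nM enzyme, 100 uM galactose, 35 uM ATP). After 1 h at room temperature, remaining ATP was measured luminescently.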

[12] = Validation screen for small molecules that induce DNA re-replication in SW480 colon adenocarcinoma cells (AID 504364); also: 0% is about no effect
How it was run: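 Cells are treated 48 hr with test compound, stained 40 min with Hoechst at 37 C, and scanned for nuclear fluorescence; compounds inducing re-replication increase nuclei with elevated intensity.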

[13] = target: DNA dC->dU-editing enzyme APOBEC-3G (Homo sapiens) (UniProt Q9HC16); assay: qHTS for inhibitors of Vif-A3G interactions: Validation (AID 588379); also: potency is read from the fitted curve at half-maximal effect
How it was run: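 HeLa cells stably expressing Vif and A3G-eYFP, 700 cells/well, incubated overnight at 37 deg C, then exposed to compound overnight at 37 deg C. Inhibition of Vif-mediated degradation read as increased yellow fluorescence (Ex 488/Em 500-530) by laser-scanning cytometry.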

[14] = target: ATPase family AAA domain-containing protein 5 (Homo sapiens) (UniProt Q96QE3); assay: Validation screen for small molecules that inhibit ELG1-dependent DNA repair in human embryonic kidney (HEK293T) cells expressing luciferase-tagged ELG1 (AID 493107); also: nearly all actives have a fitted effect of over 70% in size; also: potency is read from the fitted curve at half-maximal effect
How it was run: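 Quantitative HTS in HEK293T cells carrying luciferase-tagged ELG1, stimulated with 5-fluorouridine alongside compound for 16 hr. Loss of luciferase signal marks inhibition of ELG1 response.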

Chain of Galactokinase (Homo sapiens) (P51570 whole entry, looked up): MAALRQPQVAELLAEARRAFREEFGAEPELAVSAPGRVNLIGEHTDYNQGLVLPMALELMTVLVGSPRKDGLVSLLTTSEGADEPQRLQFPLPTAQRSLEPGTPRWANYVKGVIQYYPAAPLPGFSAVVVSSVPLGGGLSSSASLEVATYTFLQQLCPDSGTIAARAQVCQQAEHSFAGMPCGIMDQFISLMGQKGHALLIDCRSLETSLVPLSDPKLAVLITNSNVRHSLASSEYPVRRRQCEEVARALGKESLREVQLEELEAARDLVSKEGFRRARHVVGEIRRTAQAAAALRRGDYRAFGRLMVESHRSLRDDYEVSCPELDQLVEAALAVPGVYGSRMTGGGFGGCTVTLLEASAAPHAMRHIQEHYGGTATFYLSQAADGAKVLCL
Chain of DNA dC->dU-editing enzyme APOBEC-3G (Homo sapiens) (Q9HC16 whole entry, looked up): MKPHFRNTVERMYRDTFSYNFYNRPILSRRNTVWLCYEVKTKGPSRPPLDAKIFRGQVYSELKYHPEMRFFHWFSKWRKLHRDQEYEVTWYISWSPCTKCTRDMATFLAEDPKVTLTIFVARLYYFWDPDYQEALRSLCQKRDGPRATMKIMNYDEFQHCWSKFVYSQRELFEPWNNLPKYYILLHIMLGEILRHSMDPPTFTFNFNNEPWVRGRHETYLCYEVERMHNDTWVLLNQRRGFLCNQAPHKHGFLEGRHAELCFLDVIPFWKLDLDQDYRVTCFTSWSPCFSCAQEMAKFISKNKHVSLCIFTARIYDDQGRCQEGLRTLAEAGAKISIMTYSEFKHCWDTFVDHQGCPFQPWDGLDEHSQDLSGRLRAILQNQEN
Chain of phosphoglycerate mutase (Leishmania major) (Q4Q090 1-553): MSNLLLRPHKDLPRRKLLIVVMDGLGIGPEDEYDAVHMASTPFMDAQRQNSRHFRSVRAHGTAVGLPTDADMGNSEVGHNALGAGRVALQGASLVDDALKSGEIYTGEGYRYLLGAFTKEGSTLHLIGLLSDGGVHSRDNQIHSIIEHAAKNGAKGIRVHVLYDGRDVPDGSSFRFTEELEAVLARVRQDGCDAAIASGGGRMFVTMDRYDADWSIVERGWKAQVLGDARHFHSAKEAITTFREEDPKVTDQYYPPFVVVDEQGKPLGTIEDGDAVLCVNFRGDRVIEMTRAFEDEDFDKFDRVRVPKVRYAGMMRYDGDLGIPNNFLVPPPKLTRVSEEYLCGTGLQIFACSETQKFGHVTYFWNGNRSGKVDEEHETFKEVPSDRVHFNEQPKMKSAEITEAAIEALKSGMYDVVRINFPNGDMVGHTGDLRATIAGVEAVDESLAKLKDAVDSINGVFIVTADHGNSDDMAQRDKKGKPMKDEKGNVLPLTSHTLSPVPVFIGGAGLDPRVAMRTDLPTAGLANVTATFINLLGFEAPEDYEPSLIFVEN
Chain of Peptidyl-prolyl cis-trans isomerase NIMA-interacting 1 (Homo sapiens) (Q13526 whole entry, looked up): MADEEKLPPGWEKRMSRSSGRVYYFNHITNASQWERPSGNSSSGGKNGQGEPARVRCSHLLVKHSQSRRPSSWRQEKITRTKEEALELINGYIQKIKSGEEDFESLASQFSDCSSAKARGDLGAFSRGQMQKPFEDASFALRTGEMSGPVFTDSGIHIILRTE
Chain of Phosphoglycerate kinase, glycosomal (Trypanosoma brucei brucei) (P07378 whole entry, looked up): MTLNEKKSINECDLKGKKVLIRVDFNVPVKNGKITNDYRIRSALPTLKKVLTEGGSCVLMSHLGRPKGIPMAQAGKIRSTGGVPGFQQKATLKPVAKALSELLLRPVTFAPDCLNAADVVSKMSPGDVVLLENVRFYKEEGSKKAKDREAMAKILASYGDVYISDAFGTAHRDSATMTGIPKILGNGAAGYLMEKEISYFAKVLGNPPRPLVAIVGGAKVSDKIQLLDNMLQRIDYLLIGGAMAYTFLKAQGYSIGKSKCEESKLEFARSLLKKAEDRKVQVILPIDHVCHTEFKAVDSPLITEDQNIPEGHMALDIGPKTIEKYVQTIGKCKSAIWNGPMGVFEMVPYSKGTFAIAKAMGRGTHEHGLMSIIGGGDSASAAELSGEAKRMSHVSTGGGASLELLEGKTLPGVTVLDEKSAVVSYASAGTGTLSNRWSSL
Chain of ATPase family AAA domain-containing protein 5 (Homo sapiens) (Q96QE3 whole entry, looked up, the tested form may be a part): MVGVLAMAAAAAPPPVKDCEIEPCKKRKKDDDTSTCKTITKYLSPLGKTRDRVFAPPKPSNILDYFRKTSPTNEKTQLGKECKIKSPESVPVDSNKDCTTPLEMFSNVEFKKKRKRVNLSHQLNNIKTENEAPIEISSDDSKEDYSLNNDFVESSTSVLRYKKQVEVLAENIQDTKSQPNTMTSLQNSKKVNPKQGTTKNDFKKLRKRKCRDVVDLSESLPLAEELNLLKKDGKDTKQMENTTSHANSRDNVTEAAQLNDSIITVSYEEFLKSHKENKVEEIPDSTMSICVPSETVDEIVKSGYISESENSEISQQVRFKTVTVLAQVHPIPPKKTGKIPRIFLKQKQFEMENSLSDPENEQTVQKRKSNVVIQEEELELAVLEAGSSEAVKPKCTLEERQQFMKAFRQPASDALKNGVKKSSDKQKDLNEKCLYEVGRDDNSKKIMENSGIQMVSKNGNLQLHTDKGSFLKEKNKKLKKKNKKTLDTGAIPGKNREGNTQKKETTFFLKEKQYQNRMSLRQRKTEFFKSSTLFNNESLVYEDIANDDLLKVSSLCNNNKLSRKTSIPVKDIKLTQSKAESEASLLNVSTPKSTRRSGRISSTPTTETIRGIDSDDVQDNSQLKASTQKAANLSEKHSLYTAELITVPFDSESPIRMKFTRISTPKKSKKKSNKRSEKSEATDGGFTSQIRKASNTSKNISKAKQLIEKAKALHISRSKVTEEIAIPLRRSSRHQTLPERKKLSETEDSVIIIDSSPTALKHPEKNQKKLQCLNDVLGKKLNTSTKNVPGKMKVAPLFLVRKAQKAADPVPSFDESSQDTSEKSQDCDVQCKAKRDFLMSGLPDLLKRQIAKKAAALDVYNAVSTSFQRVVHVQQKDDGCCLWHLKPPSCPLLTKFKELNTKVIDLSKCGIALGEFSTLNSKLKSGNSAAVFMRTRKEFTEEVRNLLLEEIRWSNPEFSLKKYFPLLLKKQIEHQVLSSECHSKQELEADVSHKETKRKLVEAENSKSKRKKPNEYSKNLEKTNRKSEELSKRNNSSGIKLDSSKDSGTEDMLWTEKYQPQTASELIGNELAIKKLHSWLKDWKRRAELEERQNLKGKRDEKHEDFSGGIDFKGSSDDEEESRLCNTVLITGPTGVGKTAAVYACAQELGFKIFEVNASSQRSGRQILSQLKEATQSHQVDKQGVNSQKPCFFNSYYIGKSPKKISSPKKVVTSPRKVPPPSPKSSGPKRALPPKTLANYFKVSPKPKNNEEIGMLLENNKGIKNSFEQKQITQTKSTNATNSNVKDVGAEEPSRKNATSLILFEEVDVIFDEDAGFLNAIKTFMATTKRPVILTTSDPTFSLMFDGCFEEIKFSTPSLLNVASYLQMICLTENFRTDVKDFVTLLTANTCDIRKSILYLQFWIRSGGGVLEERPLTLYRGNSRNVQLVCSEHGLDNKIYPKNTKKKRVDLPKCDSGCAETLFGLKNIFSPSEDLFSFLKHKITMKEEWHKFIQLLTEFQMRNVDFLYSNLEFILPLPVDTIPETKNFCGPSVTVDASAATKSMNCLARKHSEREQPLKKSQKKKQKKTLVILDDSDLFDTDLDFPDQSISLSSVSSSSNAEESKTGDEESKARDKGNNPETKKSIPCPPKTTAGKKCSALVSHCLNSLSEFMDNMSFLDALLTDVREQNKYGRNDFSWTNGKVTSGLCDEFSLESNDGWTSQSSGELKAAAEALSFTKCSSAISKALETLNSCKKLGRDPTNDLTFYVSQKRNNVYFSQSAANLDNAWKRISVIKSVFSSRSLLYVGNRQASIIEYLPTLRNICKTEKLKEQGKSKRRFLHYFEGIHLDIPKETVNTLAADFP
Chain of Thyrotropin-releasing hormone receptor (Homo sapiens) (P34981 whole entry, looked up): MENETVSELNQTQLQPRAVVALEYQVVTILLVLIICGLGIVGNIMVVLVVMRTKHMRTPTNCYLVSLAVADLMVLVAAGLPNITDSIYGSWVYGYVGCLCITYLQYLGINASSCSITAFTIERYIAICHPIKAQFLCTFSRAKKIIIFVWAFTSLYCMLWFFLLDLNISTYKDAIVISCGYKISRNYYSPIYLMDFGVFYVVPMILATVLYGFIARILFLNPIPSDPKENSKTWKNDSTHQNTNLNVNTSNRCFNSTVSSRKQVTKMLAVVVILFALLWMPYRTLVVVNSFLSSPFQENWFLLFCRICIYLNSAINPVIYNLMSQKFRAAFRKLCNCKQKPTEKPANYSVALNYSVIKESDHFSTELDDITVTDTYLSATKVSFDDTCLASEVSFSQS
Chain of Ubiquitin carboxyl-terminal hydrolase 1 (Homo sapiens) (O94782 whole entry, looked up): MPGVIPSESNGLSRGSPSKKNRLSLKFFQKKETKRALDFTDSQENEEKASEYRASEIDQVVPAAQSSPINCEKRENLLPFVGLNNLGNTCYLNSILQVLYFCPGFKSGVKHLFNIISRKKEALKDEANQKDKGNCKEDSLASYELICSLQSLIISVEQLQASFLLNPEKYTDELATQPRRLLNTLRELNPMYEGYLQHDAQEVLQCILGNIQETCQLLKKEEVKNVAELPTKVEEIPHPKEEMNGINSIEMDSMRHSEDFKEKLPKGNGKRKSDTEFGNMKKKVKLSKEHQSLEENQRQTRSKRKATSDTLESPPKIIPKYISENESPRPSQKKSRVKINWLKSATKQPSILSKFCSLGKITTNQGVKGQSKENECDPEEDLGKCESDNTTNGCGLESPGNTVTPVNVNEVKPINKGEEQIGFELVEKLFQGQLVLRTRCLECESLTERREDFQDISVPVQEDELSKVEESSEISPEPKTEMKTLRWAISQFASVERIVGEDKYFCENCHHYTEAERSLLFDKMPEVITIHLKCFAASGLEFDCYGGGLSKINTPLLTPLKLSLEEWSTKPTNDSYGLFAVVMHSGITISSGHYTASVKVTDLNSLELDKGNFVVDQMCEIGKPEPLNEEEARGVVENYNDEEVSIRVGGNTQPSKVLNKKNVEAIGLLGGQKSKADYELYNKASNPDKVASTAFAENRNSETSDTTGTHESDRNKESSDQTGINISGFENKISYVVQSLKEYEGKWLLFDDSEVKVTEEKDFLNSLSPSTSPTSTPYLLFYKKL

NC(=O)C1=CN(C2OC(COP(=O)(O)OP(=O)(O)OC[C@H]3O[C@@H](n4cnc5c(N)ncnc54)[C@H](OP(=O)(O)O)[C@@H]3O)C(O)C2O)C=CC1 (stereo partly drawn)
5.72%: viability change [2]
active: Potency [4] 5.36 µM
inactive: Potency [1] | Potency [2] | outcome [3] | Potency [5] | Potency [6] | Potency [7] | Potency [8]

O=C(CCCCCN1CCN(c2ccccc2-c2ccccc2)CC1)NC1CCCc2ccccc21 (stereo not drawn)
inactive: Potency [1] | outcome [3] | Potency [4] | Potency [5] | Potency [6] | Potency [7]
active: Potency [9] 15.8 µM | Potency [8] 20 µM

Cn1cc(C2=C(c3ccc(Cl)cc3Cl)C(=O)NC2=O)c2ccccc21
active: Potency [7] 23.8 µM | Potency [13] 2.99 µM
inactive: Potency [1] | activation [10] 29.6% | outcome [3] | Potency [11] | Potency [12] | Potency [5] | Potency [6] | Potency [9] | Potency [8]

Cc1cc2c(cc1Cl)N(C(=O)Nc1ccc(Oc3cccnc3C)nc1)CC2
inactive: Potency [1] | Potency [4] | Potency [5] | Potency [6]
-19.7%: viability change [2]
active: Potency [2] 7.31 µM | Potency [7] 44.7 µM | Potency [8] 17.8 µM

NCCCS(=O)(=O)O
inactive: Potency [14] | activation [10] 0.5% | outcome [3] | Potency [11] | Potency [12] | Potency [4] | Potency [5] | Potency [6] | Potency [7] | Potency [8]

CCCCCCCCCCCCCCCCCC(=O)NCC(COP(=O)([O-])OCC[N+](C)(C)C)OCC (stereo not drawn)
inactive: activation [10] 2.19% | Potency [2] | outcome [3] | Potency [11] | Potency [5] | Potency [6]
active: Potency [9] 17.8 µM
1.48%: viability change [2]

CC[C@@H](C)[C@H]1O[C@]2(CC[C@H]1C)C[C@@H]1C[C@@H](CC=C(C)[C@@H](O[C@H]3C[C@H](OC)[C@@H](O[C@H]4C[C@H](OC)[C@@H](O)[C@H](C)O4)[C@H](C)O3)[C@@H](C)C=CC=C3CO[C@@H]4[C@H](O)C(C)=C[C@@H](C(=O)O1)[C@]34O)O2
inactive: Potency [1] | outcome [3] | Potency [4] | Potency [5] | Potency [6]

Cc1cc(NC(=O)Nc2ccc3c(ccn3C)c2)sn1
inactive: activation [10] 0.625% | Potency [2] | outcome [3] | Potency [11] | Potency [12] | Potency [4] | Potency [5] | Potency [6] | Potency [7] | Potency [8] | Potency [13]
3.91%: viability change [2]

OC[C@H]1O[C@@H](n2cnc3c(NC4CCCC4)ncnc32)[C@H](O)[C@@H]1O
inactive: Potency [14] | Potency [2] | outcome [3] | Potency [4] | Potency [5] | Potency [6] | Potency [7] | Potency [9] | Potency [8]
-2.89%: viability change [2]

O=C1C(SCCO)=C(SCCO)C(=O)c2ccccc21
active: Potency [11] 25.1 µM | Potency [7] 15.8 µM | Potency [8] 4.47 µM | Potency [13] 4.73 µM
inactive: Potency [1] | activation [10] -3.25% | outcome [3] | Potency [6]

c1cnc2c(c1)ccc1cccnc12
active: Potency [14] 6.51 µM | Potency [8] 3.55 µM
inactive: outcome [3] | Potency [11] | Potency [12] | Potency [4] | Potency [5] | Potency [6] | Potency [7]

Nc1nc(Cl)nc2c1ncn2[C@@H]1O[C@H](COP(=O)(O)OP(=O)(O)OP(=O)(O)O)[C@@H](O)[C@H]1O
active: Potency [4] 30.1 µM
inactive: Potency [14] | Potency [2] | outcome [3] | Potency [5] | Potency [6] | Potency [7] | Potency [9] | Potency [8]
3.12%: viability change [2]
